This is an account of results in PubChem BioAssay.

Each structure is given as a SMILES string. The source made the active and inactive calls. How the calls were made is not given here.

A short description of this test: hESC survival regulators, cell-based (AID 493140).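 Further: cells exposed to compounds for four days before counting.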 Conditions: human embryonic stem cell survival screen; hits give high values.
As to `CCOc1cc(CC(=O)N[C@@H](CC(C)C)c2ccccc2N2CCCCC2)ccc1C(=O)O`, the survival was 7.75 (inactive).

Turning to `N#Cc1ccc(C(c2ccc(C#N)cc2)n2cncn2)cc1`, the survival was 1.25 (inactive).

Turning to `COc1cc(N)c(Cl)cc1C(=O)NC1CCN(Cc2ccccc2)CC1`, the survival was 5.67 (inactive).

Take `CC1(C)O[C@@H]2C[C@H]3[C@@H]4C[C@H](F)C5=CC(=O)CC[C@]5(C)[C@H]4[C@@H](O)C[C@]3(C)[C@]2(C(=O)CO)O1`: the survival is 4.42 (inactive).

Take `C#C[C@]1(O)CC[C@H]2[C@@H]3CCc4cc(OC)ccc4[C@H]3CC[C@@]21C`: the survival is 3.33 (inactive).

Take `O=C(CCCN1CCN(c2ccccn2)CC1)c1ccc(F)cc1`: the survival was 14.6 (inactive).

Turning to `CCOC(=O)n1ccn(C)c1=S`, the survival is 11.8 (inactive).

`Cc1nccn1CC1CCc2c(c3ccccc3n2C)C1=O` (configuration not stated): the survival is 36.2 (inactive).

Take `CCOC(=O)OC(C)OC(=O)[C@@H]1N2C(=O)[C@@H](NC(=O)[C@H](N)c3ccccc3)[C@H]2SC1(C)C` (some centres not stated): the survival is 16.9 (inactive).

In the case of `COc1ccc(CC2c3cc(OC)c(OC)cc3CC[N+]2(C)CCC(=O)OCCCCCOC(=O)CC[N+]2(C)CCc3cc(OC)c(OC)cc3C2Cc2ccc(OC)c(OC)c2)cc1OC` (configuration not stated), the survival was 12.4 (inactive).

On to `C[C@@H]1C[C@H]2[C@@H]3C[C@H](F)C4=CC(=O)C=C[C@]4(C)[C@@]3(F)[C@@H](O)C[C@]2(C)[C@@]1(O)C(=O)CO`, for which the survival was 2.17 (inactive).

Take `CCC1=C(C)CN(C(=O)NCCc2ccc(S(=O)(=O)NC(=O)NC3CCC(C)CC3)cc2)C1=O` (configuration not stated): the survival is 5.08 (inactive).

In the case of `CN1CCCCC1CCN1c2ccccc2Sc2ccc(S(C)=O)cc21` (configuration not stated), the survival was 3.42 (inactive).

`COc1cccc2c1C(=O)c1c(O)c3c(c(O)c1C2=O)C[C@@](O)(C(=O)CO)C[C@@H]3O[C@H]1C[C@H](N)[C@H](O)[C@H](C)O1`: the survival is 0.167 (inactive).

Turning to `Cc1ccc(S(=O)(=O)NC(=O)NN2CC3CCCC3C2)cc1` (configuration not stated), the survival is 5.67 (inactive).

Turning to `CC(C)N=C(N)/N=C(\N)Nc1ccc(Cl)cc1`, the survival is 3 (inactive).

For the molecule `CC1(C)O[C@@H]2C[C@H]3[C@@H]4CCC5=CC(=O)CC[C@]5(C)[C@@]4(F)[C@@H](O)C[C@]3(C)[C@]2(C(=O)CCl)O1`, the survival was 5.5 (inactive).

Consider `CC[C@]12CCCN3CCc4c(n(c5ccccc45)[C@@](O)(C(=O)OC)C1)[C@@H]32`, for which the survival was 10.1 (inactive).

With `CN1CCC(=C2c3ccccc3CCc3sccc32)CC1`, the survival is 5.08 (inactive).

As to `CCN(CCCc1ccccc1)CCCc1ccccc1`, the survival was 6.17 (inactive).

For `CNNCc1ccc(C(=O)NC(C)C)cc1`, the survival was 6.5 (inactive).

Turning to `Cc1cc2c(C(C)C)c(O)c(O)c(C=O)c2c(O)c1-c1c(C)cc2c(C(C)C)c(O)c(O)c(C=O)c2c1O`, the survival is 5.5 (inactive).
